Assay outcomes (PubChem BioAssay)
This is a sample that favours compounds with a hit; in the whole collection about 2.4% have one here.
WRN helicase inh: WRN helicase (human) inhibition; Q14191; WRN helicase unwinding, fluorescent forked duplex, kinetic; Potency, µM (doses to about 114 µM), usual class: inhibitors; 360,000 tested, 0.46% active; AID 651768; note: nearly all actives have a fitted effect of over 55% in size
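Primary qHTS, 1536-well format. 20 nM WRN + compound, 15 min RT; start with 100 nM forked fluorophore/quencher duplex, 2 mM ATP (final); kinetic read ex 525/em 598 nm.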
Pol beta inh: inhibitors of human DNA polymerase beta; Pol beta primer extension/strand displacement, fluorescence kinetic; Potency, µM (titrated, usually from 114 µM), actives largely listed as inhibitors; P06746; AID 485314; 340,000 tested, 1.3% active
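Kinetic readout of DNA synthesis with strand displacement by Pol beta. Compound and 10 nM enzyme sit 15 min at room temperature; 50 nM substrate starts the reaction, read immediately and at 10 min.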
Pol kappa inh-1: inhibitors of human DNA polymerase kappa. Q9UBT6. 400,000 tested, 0.53% active. Potency, µM (doses to about 107 µM), usual class: inhibitors. purified Pol kappa, fluorescent DNA synthesis assay, 10 min. AID 588579
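Enzyme at 10 nM met test compounds for 15 min at room temperature. Substrate addition (50 nM final) began the reaction, which was monitored by fluorescence at 0 and 10 min.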
Pol eta inh-1: blocks human DNA polymerase eta activity; Q9Y253; Potency, µM (top dose mostly 114 µM), hits mostly inhibitors; recombinant Pol eta, fluorescent DNA replication assay; 390,000 tested, 1.2% active
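Fluorescent replication assay: 50 nM final substrate added after a 15 min room-temperature compound preincubation with 10 nM enzyme. Signal taken at 0 min and again at 10 min.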
FEN1 inh: inhibitors of human flap endonuclease 1 | Recombinant FEN1 flap cleavage, fluorescence, 15 min | Potency, µM (doses to about 114 µM), actives largely listed as inhibitors | 390,000 tested, 0.35% active | P39748; note: nearly all actives have a fitted effect of over 65% in size
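FEN1 at 10 nM preincubated with compounds 15 min at room temperature, then flap DNA substrate added at 50 nM final. Signal read at 0 and 15 min; concentration-response fitted with four-parameter Hill equation.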
Pol iota inh: blocks human DNA polymerase iota activity; Q9UNA4; Pol iota fluorescent replication assay, 10 min; Potency, µM (series often up to 115 µM), hits mostly inhibitors; 390,000 tested, 1% active; AID 588590
Target sequence (Q9UNA4 whole entry, looked up): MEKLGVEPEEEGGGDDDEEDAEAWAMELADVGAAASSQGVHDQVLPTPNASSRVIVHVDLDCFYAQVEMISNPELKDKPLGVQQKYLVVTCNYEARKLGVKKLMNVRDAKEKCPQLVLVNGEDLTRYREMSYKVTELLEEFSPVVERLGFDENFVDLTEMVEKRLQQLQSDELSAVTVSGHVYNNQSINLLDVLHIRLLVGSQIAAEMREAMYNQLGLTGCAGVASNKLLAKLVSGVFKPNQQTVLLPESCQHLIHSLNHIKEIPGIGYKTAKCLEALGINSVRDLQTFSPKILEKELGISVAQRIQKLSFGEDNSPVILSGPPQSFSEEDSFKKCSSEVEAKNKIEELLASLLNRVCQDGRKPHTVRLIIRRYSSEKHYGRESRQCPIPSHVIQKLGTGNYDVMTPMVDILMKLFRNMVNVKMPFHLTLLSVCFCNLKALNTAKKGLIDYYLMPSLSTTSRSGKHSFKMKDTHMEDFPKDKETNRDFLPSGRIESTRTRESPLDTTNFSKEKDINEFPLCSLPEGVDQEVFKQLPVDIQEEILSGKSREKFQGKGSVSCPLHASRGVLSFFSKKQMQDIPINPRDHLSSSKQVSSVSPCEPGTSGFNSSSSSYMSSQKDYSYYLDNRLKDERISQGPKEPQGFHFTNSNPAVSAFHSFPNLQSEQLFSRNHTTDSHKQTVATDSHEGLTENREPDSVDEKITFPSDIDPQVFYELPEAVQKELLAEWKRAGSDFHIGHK
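Fluorescent replication assay read twice, at 0 min and 10 min after adding 50 nM (final) substrate. Enzyme (10 nM) and compounds were first incubated 15 min at room temperature; enzyme-free buffer wells were negative controls.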
Pol kappa inh-2: Pol kappa (human) inhibition, cherry-pick confirmation; shares compounds with Pol eta inh-1; purified Pol-kappa, fluorescent strand-displacement substrate; Potency, µM, usual class: inhibitors; 920 tested, 76% active
Pol eta inh-2: Pol eta (human) inhibition, cherry-pick confirmation; Pol eta primer extension, TAMRA/BHQ fluorescence, 10 min; Potency, µM, hits mostly inhibitors; 2,600 tested, 64% active; shares compounds with Pol eta inh-1
Each line names hits and unclear results; the compound was inactive in the other large screens (follow-up assays come after a bar, where shown). Calls come from the whole dose curve; as a rule, active = well fitted curve in the direction sought with a large enough effect; inconclusive = small, poorly fitted or top-dose-only effect, or another doubt; inactive = no such curve, though single readings can be large; an effect the other way counts as inactive or inconclusive.

CC(Oc1ccc2ccc(=O)oc2c1)C(=O)NC(Cc1c[nH]c2ccc(O)cc12)C(=O)O (centres undefined)	Pol beta inh inconclusive, Pol kappa inh-1 inconclusive, Pol eta inh-1 22.4µM, Pol iota inh inconclusive | Pol eta inh-2 inconclusive
O=C(NC1CCCCC1)N1CCN(S(=O)(=O)c2ccc(F)cc2)CC1	none
CSc1ccc(C2C(C#N)=C(N)Oc3c2ccc(=O)c2c(C)oc(C)c32)cc1 (centres undefined)	WRN helicase inh inconclusive, Pol beta inh inconclusive, Pol kappa inh-1 50.1µM, Pol eta inh-1 11.2µM, FEN1 inh inconclusive, Pol iota inh inconclusive | Pol eta inh-2 inconclusive
Nc1ccc(-c2c3ccc(=O)cc-3oc3cc(O)ccc23)cc1C(=O)O	WRN helicase inh inconclusive, Pol beta inh 45µM, Pol kappa inh-1 79µM, Pol eta inh-1 20µM, Pol iota inh 25µM | Pol kappa inh-2 15 | Pol eta inh-2 30
Cc1c(CCC(=O)O)c(=O)oc2c(C)c3occ(-c4ccc(Cl)cc4)c3cc12	WRN helicase inh 56µM, Pol beta inh 22µM, Pol kappa inh-1 89µM, Pol eta inh-1 22µM, FEN1 inh inconclusive, Pol iota inh 13µM | Pol eta inh-2 inconclusive
Cc1ccc(NC(=O)c2cccc(C(=O)Nc3ccc(C)cc3C(=O)O)c2)c(C(=O)O)c1	Pol eta inh-1 inconclusive, FEN1 inh inconclusive | Pol kappa inh-2 15 | Pol eta inh-2 inconclusive
COc1cccc(S(=O)(=O)Nc2ccc3c(c2)[C@@H]2C[C@H](CC(=O)NCCc4ccccc4)O[C@H](CO)[C@@H]2O3)c1	none (no result: Pol beta inh, Pol kappa inh-1, FEN1 inh, Pol iota inh)
O=C(CN1C(=O)N/C(=C\c2cccn2-c2cccc(C(=O)O)c2)C1=O)Nc1cccc(Cl)c1	none (no result: WRN helicase inh, Pol beta inh, Pol kappa inh-1, Pol eta inh-1, FEN1 inh, Pol iota inh) | Pol kappa inh-2 inconclusive
C#CCOc1ccc(/C=C2/C(=O)N(c3cccc(C(=O)O)c3)N=C2C)cc1OC	WRN helicase inh inconclusive, Pol eta inh-1 50µM, FEN1 inh inconclusive, Pol iota inh 2µM | Pol eta inh-2 inconclusive
CCC(=O)Oc1ccc(/C=C(\C#N)c2nc3ccccc3[nH]2)cc1OC	none (no result: WRN helicase inh, Pol eta inh-1)
C/C(=N\Nc1ccc(Cl)c(C(=O)O)c1)c1cccs1	Pol beta inh 14.1µM, Pol kappa inh-1 inconclusive, Pol eta inh-1 17.8µM, Pol iota inh inconclusive | Pol eta inh-2 30.1
O=C(O)c1cccc(COc2ccc3c(c2)CCC3)c1	Pol beta inh 22.4µM, Pol kappa inh-1 inconclusive, Pol eta inh-1 39.8µM, Pol iota inh inconclusive | Pol eta inh-2 47.8
O=C(N/N=C/c1cc(O)ccc1Br)c1cccnc1	none
O=C(CN(Cc1ccco1)C(=O)c1ccc(F)cc1F)Nc1ccccc1C(F)(F)F	none (no result: Pol beta inh)
COc1cc(/C=C2\C(=O)N(c3cccc(C(=O)O)c3)N=C2C)ccc1OCc1ccccc1	WRN helicase inh 2.7µM, Pol eta inh-1 32µM (no result: Pol beta inh, Pol kappa inh-1, FEN1 inh, Pol iota inh) | Pol eta inh-2 inconclusive
Cc1ccc(OCC(=O)N/N=C\c2ccc(-c3cccc(C(=O)O)c3)o2)c(C)c1	WRN helicase inh inconclusive, Pol beta inh 20µM, Pol kappa inh-1 50.1µM, Pol eta inh-1 3.55µM, Pol iota inh inconclusive | Pol eta inh-2 30.1
CC1CCc2c(sc(/N=C/N(C)C)c2C#N)C1 (centres undefined)	none
CSc1cccc(N2CC(C(=O)N(CC(C)C)c3c(N)n(Cc4ccccc4)c(=O)[nH]c3=O)CC2=O)c1 (centres undefined)	Pol kappa inh-1 inconclusive, Pol eta inh-1 25.1µM, Pol iota inh inconclusive (no result: Pol beta inh) | Pol eta inh-2 inconclusive
Cc1cc(C)cc(NS(=O)(=O)c2ccc3[nH]cc(C(=O)NC4CCCCC4)c(=O)c3c2)c1	Pol beta inh inconclusive (no result: WRN helicase inh)
O=C(NCCc1csc2nc(-c3ccc(F)cc3)nn12)c1cccc(C(F)(F)F)c1	none (no result: WRN helicase inh)
